Laboratory results from PubChem BioAssay AID1347426 (Functional Genomics Laboratory (NCATS/FGL), 2020).
The whole screen tested about 31,000 sequences, of which about 1,400 (4.5%) were called active.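 How the source made its calls: active means median seed-adjusted z-score above 1 or below -1; inactive means the rest.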 Many of the other results were omitted from the sample, so actives are more common in it than they were.

Assay: Novel Modifiers of Survival Motor Neuron (SMN) Protein: Gene Identification via Genome-wide siRNA Screen;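 further: luminescence tracks full-length SMN protein made from the SMN2 reporter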
Details: HEK293T SMN2-luciferase reporter, siRNA knockdown, 72 h; actives lie on both sides
How it was run: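 Steps: spot 1 pmol siRNA, add Lipofectamine RNAiMax in serum-free DMEM, seed HEK293T SMN2–luciferase reporter cells; incubate 72 h at 37 °C; add ONE-Glo; normalize luminescence to control siRNA, log10, MAD. Candidates: |MAD| > 1.0.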

Sequence	median seed-adjusted z-score
UGGGAGAAGUACAACAAUATT against FAM12A	0.08 (inactive)
CCUUCAAGCUGCAGACUAATT against THBS4	-0.28 (inactive)
GCAGGUCAGUUAUCAGACUTT against SLC17A1	-0.271 (inactive)
CGGAGUCUGCGCUUCGUUATT against ACP2	-0.00569 (inactive)
GACCUACUCUAGUGACAGATT against TRERF1	-0.0952 (inactive)
AGAAUAAGUUCAAACAGGATT against RAB4B	-0.207 (inactive)
CACUCACUGUUCCUAUCAATT against STAMBPL1	0.13 (inactive)
GGAGAUCUCUCGUCUCAAUTT against KCNH4	-0.769 (inactive)
GAAGGAAUGAAAUCCGGAATT against TRIM8	-0.296 (inactive)
UACCAGAUCUCAAAAAGAATT against CCR5	-0.0281 (inactive)
GGCGAGAAGAGCAACGUAATT against DDX46	-1.24 (active)
CAGACUUAUUACUAGAUGATT against PRDX5	-0.0386 (inactive)
GCUACUAACAUUACUCCAATT against FOLH1	0.148 (inactive)
GCAGCUUAGGAACAGCAGATT against THOC4	-1.54 (active)
CGGCACAUCCUGCUUUGUUTT against ZNF213	1.37 (active)
GGGACACGCUAAAAGGAGATT against GNB4	0.015 (inactive)
CUAUGACGACUUAUCCAAATT against ATP5A1	-0.974 (inactive)
CGAAUGCUGAGGCUACAAATT against SLC9A5	-0.545 (inactive)
AGAGCGAGCCUUUGCUGAUTT against DAD1	-0.45 (inactive)
GGGUCUUACGAAUGCGGAATT against ZNF618	0.311 (inactive)
ACUUCUACAUCAACGACAATT against ALDH4A1	0.0362 (inactive)
GUGUAGGGAUAGUUACCAATT against ZNF518A	-0.252 (inactive)
GUGUCGAGCUUGCAACUGUTT against LAMC2	-0.186 (inactive)

Sequence	median seed-adjusted z-score
CAGUCACUGCACUACAGAATT against ATF7	0.903 (inactive)
GGAAUUUUUCGGGUGGUUATT against ELF5	-0.45 (inactive)
CGAUUCCAGCAGUAGCUCATT against AP3B2	-2.45 (active)
CCUACUACCUCAAACACCATT against SYVN1	-1.41 (active)
GCAUCAUCCAGAGACUGCATT against CCL19	0.0364 (inactive)
CCUCUCUAGUAAUGCAAGATT against NAT12	-0.0807 (inactive)
GAGACAACCUGCAACGACATT against GDI1	0.198 (inactive)
CAACUUUCAGAUCAGUGAATT against ARD1A	-1.05 (active)
GGAGAGAGCGUGUCCUACATT against SIRPA	-0.153 (inactive)
CUACUUCCUUUAUCCCGAUTT against BDH1	-0.0253 (inactive)
GUGGUCACUUGGUUCCAGATT against LBX2	0.538 (inactive)
GGCUUGAUGCUGGUACUUUTT against HACL1	-0.0664 (inactive)
GGUUCGAGGUAAACCCUAATT against CTPS2	1.08 (active)
UCAUGCUCAUUGGGAAUAATT against RAB2B	0.882 (inactive)
GCUCGAGUGGAAGAACUCATT against GLMN	0 (inactive)
GGAGGAAUCUCGAAUGCGATT against CNOT1	1.2 (active)
GGACCAUUUAGAGAAGGUUTT against WARS2	0.21 (inactive)
CUCUAACCGUGGUUCCAGATT against SUPT16H	1.2 (active)
GCUUUUACAACAUUUCGAATT against SLC30A4	0.158 (inactive)
GAAGCAUGAUGGACAGGAUTT against ISOC1	0.104 (inactive)
CAGGUUCUCUAAUUGAACATT against NFX1	-0.256 (inactive)
GGAUCGAUUCUGAAUAUGATT against PAPSS1	-0.648 (inactive)
GCAUAUUCCAAACUAGUGATT against STARD6	0.0605 (inactive)

Sequence	median seed-adjusted z-score
CAACCAUCCCAUGUCUGUUTT against NMNAT2	-1.58 (active)
CAUGAAUCCUUUACAGCAATT against RALB	-0.534 (inactive)
CUACCGCAUCAGUAACAGATT against DDX21	-0.251 (inactive)
GUACAAUACAAACACUUAATT against ORC4L	-0.286 (inactive)
GGCUCUUGGAAUAACUGAATT against SERPINI1	0.127 (inactive)
CGAGACGUAUUAUAUCUUUTT against COL4A3BP	0.0391 (inactive)
CCCUAGGCCUUUUACGAAATT against RAG1	-1.35 (active)
CAUUGUGAGCUAUAACGAUTT against CDH10	0 (inactive)
GAAUAAGUGACUAUCCAAATT against SENP2	0 (inactive)
GCAGAAUUGGAGACGGAAATT against DNALI1	0.699 (inactive)
AGGCCUUUCUGGGACCUUATT against ZP4	0.0498 (inactive)
AUCUAGACUUCUCUUUAUATT against FHL3	0.105 (inactive)
CAGCGUGCAUUUUCACUAATT against AKAP11	-0.0405 (inactive)
CCAUCGUUUUGGUCUUGUATT against VN1R2	-0.151 (inactive)
CCAUGGAUAUGGAAACCCATT against ALPK3	0.365 (inactive)
CUCAGAGUGCAGAACCACATT against TRIM15	0.292 (inactive)
CCACGUGUUUCAAAGCAGATT against GPR172B	0.184 (inactive)
GGAGGAAUCUUGGUCCUUATT against SLC11A2	-0.157 (inactive)
CGAACAAAACGGGCCUGGATT against FOXA2	0.883 (inactive)
GGACUUGCUCGGCUCUAUATT against CRKRS	-1.16 (active)
GCAAACCGGUUAAUCAAGATT against GGA2	-0.142 (inactive)
GGAGGAUACUUUAGAACAATT against NDC80	0.0855 (inactive)
AGAUCGCUGUCAAAACCCUTT against GFOD1	0.923 (inactive)
